HDAC3 inhib: HDAC3 deacetylase inhibitors, primary screen, biochemical, fluorescence, cell-free homogeneous; 320,000 compounds, 0.15% hits; AID 2718, 2010; inhibition, % at 8.3 µM; recombinant HDAC3, fluorogenic peptide/trypsin coupled; in the data active = inhibition above about 26%, passing the limit was not always enough; inconclusive = no clear call, values can overlap the other calls
LANA-H2A inh: blockers of LANA interaction with H2A/H2B – biochemical, FP readout, HTS, primary screen. Protein LANA1 (Human herpesvirus 8 type P (isolate GK18)), Q9QR71. inhibition, % (test concentration not listed). AID 2629, 2010. 320,000 compounds, 0.6% hits. cell-free LANA-H2A/H2B peptide, fluorescence polarization; in the data active = inhibition mostly above about 10%, no sharp cut-off; inactive = mostly below about 6.7%
HTR2A ag: mouse Htr2a agonists via beta-arrestin recruitment, primary screen, cell-based, luminescence. CHO-K1 mHTR2A beta-arrestin complementation; percent of 30 µM serotonin response. AID 624169, 2012. 360,000 compounds, 0.66% hits. 5-hydroxytryptamine receptor 2A (Mus musculus), P35363. activation, % at 7.6 µM;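 active = activation above a run cutoff, the mean activation of all tested compounds plus 3 SD, cut at about 14% in these data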
Target sequence (P35363 whole entry, looked up): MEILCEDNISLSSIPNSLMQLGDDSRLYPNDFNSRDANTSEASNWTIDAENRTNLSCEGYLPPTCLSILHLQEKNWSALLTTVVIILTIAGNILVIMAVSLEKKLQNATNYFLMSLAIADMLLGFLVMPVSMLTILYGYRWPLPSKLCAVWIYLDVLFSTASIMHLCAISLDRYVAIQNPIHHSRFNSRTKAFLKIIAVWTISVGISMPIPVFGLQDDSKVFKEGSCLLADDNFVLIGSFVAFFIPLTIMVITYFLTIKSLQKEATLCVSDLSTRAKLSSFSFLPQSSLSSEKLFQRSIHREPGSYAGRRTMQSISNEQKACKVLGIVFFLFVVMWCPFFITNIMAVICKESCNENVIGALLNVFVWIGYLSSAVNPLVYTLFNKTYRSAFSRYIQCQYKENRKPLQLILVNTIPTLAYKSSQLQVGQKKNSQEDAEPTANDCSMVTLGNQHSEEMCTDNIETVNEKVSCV
CTSL1 counter: Fasciola hepatica cathepsin L1 inhibitors, primary screen, counter-screen for PFM18AAP inhibitor project, biochemical, QFRET, fluorogenic peptide substrate | inhibition, % at 5.96 µM | recombinant F. hepatica cathepsin L1, Z-Leu-Arg-MCA fluorescence | 300,000 compounds, 0.49% hits;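 active = inhibition above the mean of all tested compounds plus 3 SD, set per screening campaign, cut at about 17% in these data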
MOR ag counter: OPRM1 agonists via beta-arrestin recruitment, confirmation, counter-screen for mouse HTR2A agonist project, cell-based, luminescence, single concentration | AID 624380, 2012 | shares compounds with HTR2A ag | 2,300 compounds, 5.3% hits | activation, % at 9.3 µM | U2OS OPRM1 beta-arrestin PathHunter; DMSO 0%, DAMGO 9.3 µM 100%;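 active = mean activation above the mean of DMSO-only wells plus 3 SD, cut at about 0.5% in these data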
HTR2A ag conf: mouse HTR2A agonists, beta-arrestin recruitment, confirmation, cell-based, luminescence, CHO-K1 PathHunter, triplicate; shares compounds with HTR2A ag; DMSO 0%, 30 µM serotonin 100%; activation, % at 7.6 µM; 2,300 compounds, 19% hits;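 active = mean activation across triplicates above the hit threshold derived in the original primary screen, cut at about 15% in these data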
A number is an active result; i = inactive; ? = inconclusive; nt = no result given. Hits are enriched below; roughly 1.7% of the tested compounds scored in any of these assays.

SMILES | HDAC3 inhib | LANA-H2A inh | HTR2A ag | CTSL1 counter | MOR ag counter | HTR2A ag conf
CCOC(=O)C(=CNc1ncccc1C)C(=O)OCC | i | i | 23 | i | i | i
Cc1ccc(S(=O)(=O)N2C[C@@H]3CCCC[C@@H]3[C@@H](C)[C@H]2CC(=O)c2ccccc2)cc1 | nt | nt | i | nt | nt | nt
Cc1c(Cc2ccc3c(c2)OCO3)sc(NC(=O)c2ccccc2)c1C(N)=O | i | i | 15 | i | i | i
COc1ccc(C(=O)N2CCSC2=S)cc1OC | ? | i | i | i | nt | nt
Cc1ncc(CO)c2c1Oc1nc(-c3ccccc3)nc(SCC(=O)N3CCOCC3)c1C2 | i | i | i | i | nt | nt
O=C(C1CCN(S(=O)(=O)c2ccc(Cl)cc2)CC1)N1CCCC1 | i | i | i | i | nt | nt
CCC1(c2ccc(F)cc2)NC(=O)N(CC(=O)Nc2ccccc2C)C1=O (configuration not stated) | i | i | 14.5 | i | i | i
O=S(=O)(c1ccc2c(c1)OCCO2)N1CCCN(S(=O)(=O)c2c(F)cccc2F)CC1 | i | i | i | nt | nt | nt
Cc1ccc(-n2nnnc2SCC(=O)c2c(N)n(C3CC3)c(=O)[nH]c2=O)c(C)c1 | i | i | i | nt | nt | nt
Cc1ccc(N2C(=O)[C@@H]3[C@H](C2=O)C2c4ccccc4C=CN2[C@@H]3C(=O)c2ccco2)cc1 (some centres not stated) | nt | nt | i | nt | nt | nt
Cc1ccc(-c2cc(C(=O)NCc3ccco3)c3ccccc3n2)s1 | i | i | 15.5 | i | i | i
Cc1cccn2c(=O)nc(SCC(=O)NCc3ccccc3)nc12 | i | i | 15.5 | i | i | i
COc1cccc(COC(=O)c2cc(=O)[nH]c3ccc(S(=O)(=O)N4CCOCC4)cc23)c1OC | i | i | i | i | nt | nt
Cc1ccccc1C(=O)NC1CCN(CC(=O)Nc2ccc(N(C)C)cc2)CC1 | i | i | i | i | nt | nt
Cc1ccc(NC(=O)NCCSc2ccc(C)cc2)cc1 | i | i | i | i | nt | nt
COc1ccc(/C=N/NC(=O)c2cccc([N+](=O)[O-])c2)cc1OC(=O)c1ccc(C)cc1 | ? | i | 20.1 | i | i | i
CCN(c1ccccc1)P(=O)(Nc1ccccc1)Nc1ccccc1 | nt | i | i | i | nt | nt
CSc1nc(SCC(=O)NCc2ccco2)c2c3c(sc2n1)COC(C)(C)C3 | i | i | 19 | i | i | i
C=C(C)c1cccc(C(C)(C)NC(=O)Nc2cc(C)ccn2)c1 | i | i | 35 | i | i | 30
COc1ccccc1NC(=O)CSc1nc2[nH]ncc2c(=O)[nH]1 | i | i | i | i | nt | nt
O=C(Nc1ccncc1)c1cc(-c2cccc(Br)c2)nc2ccccc12 | i | i | 14.8 | i | 3.7 | i
CCCn1c(SCc2nc(-c3cccs3)no2)nnc1-c1ccncc1 | i | i | i | i | nt | nt
OC(C#CCCN1CCCCC1)(c1ccccc1)c1ccccc1 | i | i | i | i | nt | nt
Cc1c(NC(=O)c2ccccc2NC(=O)COc2ccccc2)cccc1C(=O)O | i | i | 17 | i | i | i
COc1cc(NC(=O)CCc2nnc3ccc(N4CCCC4)nn23)cc(OC)c1OC | i | i | i | i | nt | nt
SMILES | HDAC3 inhib | LANA-H2A inh | HTR2A ag | CTSL1 counter | MOR ag counter | HTR2A ag conf
COC(=O)c1[nH]c2ccccc2c1NC(=O)CCN1CCSCC1 | i | i | 16 | i | i | i
CC1(C)CC(=O)C/C(=N\NC(=S)NCc2ccccc2)C1 | i | i | 17 | i | i | i
CC(C)C[C@H](NC(=O)CCCn1nnc2ccccc2c1=O)C(=O)O | i | i | i | i | nt | nt
COc1ccc2nc(/C=N/NC(=O)CCCCCNC(=O)OC(C)(C)C)ccc2c1 | i | i | i | i | nt | nt
CCOc1ccccc1C=C1CCc2ccccc2C1=O | nt | nt | 30 | nt | i | i
COCC1CCN(C(=O)C2CCC(=O)N(C3CCCC3)C2)CC1 (configuration not stated) | i | i | 15.2 | i | i | i
CCN(CC(=O)Nc1ccc(NC(C)=O)cc1)C(=O)c1ccc(N2C(=O)c3ccccc3C2=O)cc1 | nt | nt | i | nt | nt | nt
CCCCOc1ccc(S(N)(=O)=O)cc1 | i | i | i | i | nt | nt
COc1ccc(C2/C=C\CN(C(=O)C3CCCC3)CC(=O)N2Cc2ccc(F)cc2)cc1 (configuration not stated) | i | i | 24 | i | i | 62
O=C(NCC(=O)N(c1cccnc1)C(C(=O)NCc1ccco1)c1ccccc1)c1ccco1 (configuration not stated) | i | i | 15 | i | i | i
COc1cc(NC(=O)CCc2nnc3ccc(N4CCCCC4)nn23)cc(OC)c1OC | i | i | 16 | i | i | i
Oc1cc2c(c(Cl)c1O)CCNCC2c1ccccc1 (configuration not stated) | i | i | 24 | i | i | 100
NC(=O)COc1ccc(Nc2nnc(-c3ccc(O)cc3)c3ccccc23)cc1 | i | 19 | i | i | nt | nt
COc1cc2[nH]c(C(=O)N3CC(C)OC(C)C3)cc2c(OC)c1OC (configuration not stated) | i | i | i | i | nt | nt
Cc1cc(O)c2c(CN3CCN(Cc4ccccc4)CC3)cc(=O)oc2c1 | i | i | 19.5 | i | i | 17.8
O=C(CNC(=O)c1ccc(Br)o1)NNC(=O)c1ccccc1O | i | i | 17 | i | i | i
COc1ccc(CCn2nnnc2C(c2ccc(Cl)cc2)N2CCN(C)CC2)cc1OC (configuration not stated) | i | i | i | i | nt | nt
CC(=O)c1ccc(NC(=O)CN2CCC(NC(=O)c3ccccc3C)CC2)cc1 | nt | nt | 22.6 | nt | i | i
O=C(COC(=O)c1ccccc1NCCO)Nc1ccc(S(=O)(=O)NC2=NCCCCC2)cc1 | nt | nt | 22 | nt | i | i
CSc1nc(C)cc(NC(N)=O)n1 | nt | nt | 14.7 | i | i | i
CCOc1ccc(-n2c(SCc3nc(-c4cccs4)no3)nnc2-c2ccncc2)cc1 | i | i | 29 | i | i | i
COC(=O)C1=C(N)Oc2cc(C)[nH]c(=O)c2C1c1ccccc1OC (configuration not stated) | i | i | i | i | nt | nt
COCCSc1nnc(NC(=O)C(C)(C)C)s1 | i | 43 | i | i | nt | nt
O=C(CN1CCc2ccccc2C1)Nc1cccc(S(=O)(=O)N2CCCC2)c1 | i | i | i | i | nt | nt
O=C(CCOc1ccccc1)Nc1ccccc1 | i | i | i | i | nt | nt
CCO[C@H]1OC(C(=O)O)=C[C@@H](c2ccccc2)[C@@H]1CCCO | i | i | 15.4 | i | i | i
C=CCNC(=S)Nc1ccc(Cl)cc1F | i | i | i | i | nt | nt
CC(NC(=O)CN1CCOCC1)c1ccc(F)cc1 (configuration not stated) | i | i | i | i | nt | nt
Cc1ccc[n+](/C(=C\C(=C=[N-])C#N)C(=O)c2ccc(Cl)cc2)c1 | i | i | 16.8 | i | i | i
CCC(=O)c1ccc(OCC(=O)OCc2csc(CC(=O)Nc3ccccc3C)n2)cc1 | nt | nt | 19 | nt | i | i

From PubChem
